Laboratory results from article PMC7819943, “Rice protein-binding microarrays: a tool to detect cis-acting elements near promoter regions in rice”.
The full ranking holds about 68,000 sequences; the median of “fluorescence intensity (a.u.)” is about 9,100, and the highest 2% start at about 16,000. Many of the other results were omitted from the sample, so the highest values are more common in it than they were.

molecular target: OsWRKY34 (Oryza sativa, UniProt Q0JBA9 1-250); assay: protein-binding microarray (RPBM); PBS, 2% BSA, 51.3 ng/ul salmon testes DNA, 50 uM zinc acetate, 200 nM TF, 25 C, 1 h; high values mean tight binding; conditions: protein: recombinant; tags: N-terminal polyhistidine and DsRed monomer fusion (pET32a); label: CyDye5-dUTP incorporated in the synthesized complementary strand; 3' TTTTT single-stranded linker to array surface; dsDNA, one strand shown
Sequence (Q0JBA9 entry or part of it): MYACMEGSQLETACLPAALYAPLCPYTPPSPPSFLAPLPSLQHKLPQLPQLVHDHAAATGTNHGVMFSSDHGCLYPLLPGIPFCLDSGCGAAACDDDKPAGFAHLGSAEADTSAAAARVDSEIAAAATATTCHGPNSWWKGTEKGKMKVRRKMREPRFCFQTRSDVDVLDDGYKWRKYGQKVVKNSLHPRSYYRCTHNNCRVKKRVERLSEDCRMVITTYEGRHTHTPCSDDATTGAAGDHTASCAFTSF
Outline: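 Binding signal is defined as the fluorescence intensity of each feature in arbitrary units, read on an Axon 4000B scanner. Transcription factors with N-terminal polyhistidine and DsRed fusions came from E. coli BL21-CodonPlus and were purified on Ni–NTA. They were incubated at 200 nM for 1 h at 25 °C on a custom Agilent array that had been made double-stranded with Cy5-dUTP, with 50 µM zinc acetate present, and the array was washed.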

Q: Which binding signal does the source give for “GGCCTGGAGCTCAGTCAAACAGTTTCAGCTCAGCTCTATCCGGAGTCACCTAGTGCAG” here?
A: 8520 fluorescence intensity (a.u.)

Q: Which binding signal does the source give for “TGTTTTTCCTGTGTTTTGCAATCCTCTGTTTTACACTTACCGGAGTCACCTAGTGCAG” here?
A: 13000 fluorescence intensity (a.u.)

Q: “TATGGGTAGGTTCTTGTTCTATGGGGCAGGGGTCTTAAAGCGGAGTCACCTAGTGCAG” was tested. Which binding signal did it give?
A: 17100 fluorescence intensity (a.u.)

Q: Which binding signal does the source give for “TTGAATTGAATTATTATGCTCATCGCTTTCGCATAACCTCCGGAGTCACCTAGTGCAG” here?
A: 8320 fluorescence intensity (a.u.)

Q: With “GTGGAGTGCGGTGGACGGAGCGGCGGGGCGGGGCGGTCAGCGGAGTCACCTAGTGCAG” as the sequence, how does the binding signal read?
A: 16700 fluorescence intensity (a.u.)

Q: With “ATGTTGATATTGTGGTTGGTTGTGGGCATGTTACATTTTCCGGAGTCACCTAGTGCAG” as the sequence, how does the binding signal read?
A: 11500 fluorescence intensity (a.u.)

Q: With “GACCTCGCCGTCGCCGTCGCCGCCGCCGCCGCCGCCATGGCGGAGTCACCTAGTGCAG” as the sequence, how does the binding signal read?
A: 9900 fluorescence intensity (a.u.)

Q: “CGCCGTTTAGTTTTTACTAACGTTTGACCATTTTTCTTATCGGAGTCACCTAGTGCAG” was tested. Which binding signal did it give?
A: 11700 fluorescence intensity (a.u.)

Q: For “GCTCAGATTGTTCATCAAGTTTTTCCTCTGTGCTCTGTTTCGGAGTCACCTAGTGCAG”, which binding signal is on record?
A: 8890 fluorescence intensity (a.u.)

Q: For “CTGTAGTGTTGCTTGGTTTCTCTTTTTTGCCTCTTCACGGCGGAGTCACCTAGTGCAG”, which binding signal is on record?
A: 13200 fluorescence intensity (a.u.)

Q: “CCTCGTTCTTCTTCTTCTCTCTCTGGTTTTACATTTTTACCGGAGTCACCTAGTGCAG” was tested. Which binding signal did it give?
A: 10300 fluorescence intensity (a.u.)

Q: For “ACCCAAAGCCACCCGCAACAACCGACGACGACGACGACCGCGGAGTCACCTAGTGCAG”, which binding signal is on record?
A: 18200 fluorescence intensity (a.u.)

Q: How did the binding signal turn out when “ACACTCTATTAAGAGGATCCGTTTCATTTTTTGTTCCATCCGGAGTCACCTAGTGCAG” was run?
A: 8760 fluorescence intensity (a.u.)

Q: “CACAATAGACCACCCGAAACCACATCTTCAACACTTCAATCGGAGTCACCTAGTGCAG” was tested. Which binding signal did it give?
A: 8530 fluorescence intensity (a.u.)

Q: How did the binding signal turn out when “GTGCTCTCTGCTGGCTGCGACGCCATATATGCCTTTCTTCCGGAGTCACCTAGTGCAG” was run?
A: 8720 fluorescence intensity (a.u.)

Q: “CCTCACATCTTCTTCTTCATCTCCCTGTCTCTGTCTCTGTCGGAGTCACCTAGTGCAG” was tested. Which binding signal did it give?
A: 13500 fluorescence intensity (a.u.)

Q: With “CAGCCACCTCTCCATCTTCTGTCCGTTCACCTCTCCGTAACGGAGTCACCTAGTGCAG” as the sequence, how does the binding signal read?
A: 12600 fluorescence intensity (a.u.)

Q: With “TTCTTTTGTTGTCCAATTCATTTCCATTTCTTGCCGTTTTCGGAGTCACCTAGTGCAG” as the sequence, how does the binding signal read?
A: 8320 fluorescence intensity (a.u.)

Q: “CCGGTATTGATGTGTTCCCCAAGCCAAAAAAAAAAAGAAGCGGAGTCACCTAGTGCAG” was tested. Which binding signal did it give?
A: 64800 fluorescence intensity (a.u.)

Q: For “GTTGTATAGGTTGGTTTTTTATGTATGACGCCGTTGACTTCGGAGTCACCTAGTGCAG”, which binding signal is on record?
A: 17100 fluorescence intensity (a.u.)

Q: With “TTGTTGTAAAGCTTATGGGTCTACTTTCATATGGTTTTGGCGGAGTCACCTAGTGCAG” as the sequence, how does the binding signal read?
A: 64100 fluorescence intensity (a.u.)

Q: “AGCTTCTTTTTCTGTGATAGCAATACTGCCTCGAGGAGGACGGAGTCACCTAGTGCAG” was tested. Which binding signal did it give?
A: 8950 fluorescence intensity (a.u.)

Q: Which binding signal does the source give for “TCCATCCCATTCCCGCCATCTCTGCATCTTCTTCTTCTTCCGGAGTCACCTAGTGCAG” here?
A: 9910 fluorescence intensity (a.u.)

Q: Which binding signal does the source give for “TAAATCCACGACCCTTCAGCTATCTATCTCAGCTCCAATCCGGAGTCACCTAGTGCAG” here?
A: 8170 fluorescence intensity (a.u.)

Q: “TCAAAATGTTTAACGCCGTTGACTTTTTAGCACATTTTTGCGGAGTCACCTAGTGCAG” was tested. Which binding signal did it give?
A: 33000 fluorescence intensity (a.u.)

Q: For “TAACATTGATTGTTATGTCACTTGTCTGTGGATCAACTCTCGGAGTCACCTAGTGCAG”, which binding signal is on record?
A: 9060 fluorescence intensity (a.u.)

Q: Which binding signal does the source give for “TGTCCACACTTCCCAACTCATTAAATAGTTTGTTTTTTGACGGAGTCACCTAGTGCAG” here?
A: 8320 fluorescence intensity (a.u.)

Q: Which binding signal does the source give for “TGTTTTATTTTTAGGATACTTCTACCTTTTTTCGCTTTGACGGAGTCACCTAGTGCAG” here?
A: 9510 fluorescence intensity (a.u.)

Q: Which binding signal does the source give for “GTATGTGGGTGGTGGTATTTTTTTTATCCTGGTTACGACCCGGAGTCACCTAGTGCAG” here?
A: 19700 fluorescence intensity (a.u.)

Q: Which binding signal does the source give for “GTTCCCAACGGTCACCTCGTCGTCGTTGCCAAATCTGCCACGGAGTCACCTAGTGCAG” here?
A: 8670 fluorescence intensity (a.u.)

Q: With “TCAGTCATCGTAAATTATTGTGATTTTTTAGGGAGGGGTGCGGAGTCACCTAGTGCAG” as the sequence, how does the binding signal read?
A: 9130 fluorescence intensity (a.u.)

Q: For “TATATTTTCTTCTTCGTCACGATCGATGGGATTTTTATTTCGGAGTCACCTAGTGCAG”, which binding signal is on record?
A: 9040 fluorescence intensity (a.u.)

Q: With “TAATGACTTATCCTGCGGTGAAAAATCTTCATCTTCGTATCGGAGTCACCTAGTGCAG” as the sequence, how does the binding signal read?
A: 8160 fluorescence intensity (a.u.)

Q: Which binding signal does the source give for “GAGGTGGGTGTGGAACTGTGGATGCGGGTCGGGGAGATCGCGGAGTCACCTAGTGCAG” here?
A: 16900 fluorescence intensity (a.u.)

Q: For “GATGTGGATTTGGGATGTTAATTTGATTTGGGATTTGGGGCGGAGTCACCTAGTGCAG”, which binding signal is on record?
A: 10600 fluorescence intensity (a.u.)

Q: How did the binding signal turn out when “TTGCTAAAAAGTCAACGGTGTCAAATATTTCGAAACGGAGCGGAGTCACCTAGTGCAG” was run?
A: 12300 fluorescence intensity (a.u.)

Q: Which binding signal does the source give for “TTGGTTTTGGTTTGGGTGGTTGATGTGTGGGTGGTGGTGGCGGAGTCACCTAGTGCAG” here?
A: 19000 fluorescence intensity (a.u.)

Q: How did the binding signal turn out when “TTCTCTCTCTATCTCTCATTTATATATTTAATATATTTGTCGGAGTCACCTAGTGCAG” was run?
A: 9250 fluorescence intensity (a.u.)

Q: How did the binding signal turn out when “CCCGCTTCTTCCCCGCTGCTTGAATCAGTCGTATCCTCACCGGAGTCACCTAGTGCAG” was run?
A: 11400 fluorescence intensity (a.u.)

Q: Which binding signal does the source give for “TGTCCGGTATTTTAAGTTTAGGGTGAGTAATATCTGGTTTCGGAGTCACCTAGTGCAG” here?
A: 10600 fluorescence intensity (a.u.)

Q: “GTGTGTTGGTTGTCACAGTACTGTGTGGTGGTGGTGGAAGCGGAGTCACCTAGTGCAG” was tested. Which binding signal did it give?
A: 9220 fluorescence intensity (a.u.)

Q: “AAGTTTAATTTGTTATTTTTATTTTTATACGTCATCTTTTCGGAGTCACCTAGTGCAG” was tested. Which binding signal did it give?
A: 9760 fluorescence intensity (a.u.)

Q: How did the binding signal turn out when “GGTCAATTTAGGGCACACACCAAACCAGCCCTTACAACTTCGGAGTCACCTAGTGCAG” was run?
A: 8620 fluorescence intensity (a.u.)

Q: How did the binding signal turn out when “AATTACTATAACACATCTTCCTAACAAATGCACCTCAATACGGAGTCACCTAGTGCAG” was run?
A: 8050 fluorescence intensity (a.u.)

Q: “TTTTTCTCGTTTGCCGTGTCACCGCGTGAGTTGCGCGGGGCGGAGTCACCTAGTGCAG” was tested. Which binding signal did it give?
A: 11700 fluorescence intensity (a.u.)

Q: “TTTCTTTGACTCGGTGACTTTGTGAGAGATGTTTTATGCCCGGAGTCACCTAGTGCAG” was tested. Which binding signal did it give?
A: 9190 fluorescence intensity (a.u.)

Q: Which binding signal does the source give for “ATCACATCAACCTGTCATATACACACAACTTTTCAGTCATCGGAGTCACCTAGTGCAG” here?
A: 8530 fluorescence intensity (a.u.)

Q: How did the binding signal turn out when “AAGCTGGTTTGGCTAATTGTGTTGTGTAACTATAAATCTTCGGAGTCACCTAGTGCAG” was run?
A: 8280 fluorescence intensity (a.u.)

Q: How did the binding signal turn out when “GTGGGGATTGGGTAGGAGAAGGAGTGGGGAATTAGGTTAGCGGAGTCACCTAGTGCAG” was run?
A: 12200 fluorescence intensity (a.u.)

Q: Which binding signal does the source give for “GAGGAGGGGAGAAACGGGAGGTTGGTGGTGGTGGTGGAGGCGGAGTCACCTAGTGCAG” here?
A: 15200 fluorescence intensity (a.u.)

Q: “GACTATCTTGTCGTTCGGTCCAAAAACCGGCGCCTTATGACGGAGTCACCTAGTGCAG” was tested. Which binding signal did it give?
A: 8300 fluorescence intensity (a.u.)

Q: With “AGTACACACCATTTGACATCCTGATTATGTATAGTAATTTCGGAGTCACCTAGTGCAG” as the sequence, how does the binding signal read?
A: 8350 fluorescence intensity (a.u.)

Q: With “TGGTTTGGTTACTGGTTTAGTGCTTGAATTAATGTGGCACCGGAGTCACCTAGTGCAG” as the sequence, how does the binding signal read?
A: 18400 fluorescence intensity (a.u.)

Q: For “TTCTACACTCTCTTGATCAGCTCTCACCACTATGTACACTCGGAGTCACCTAGTGCAG”, which binding signal is on record?
A: 8860 fluorescence intensity (a.u.)

Q: For “TGTTCTGTGAGAATAGTTTCGTCCGTCTTGTTTTCTCCTGCGGAGTCACCTAGTGCAG”, which binding signal is on record?
A: 8470 fluorescence intensity (a.u.)

Q: Which binding signal does the source give for “CACACACACCGATCTTTTCATTCATTCTTTTCTTTCTTTTCGGAGTCACCTAGTGCAG” here?
A: 18700 fluorescence intensity (a.u.)

Q: “GATGCGGGTGAGGTGCCGCGCTGTGGGGAGAGAGGGTGGGCGGAGTCACCTAGTGCAG” was tested. Which binding signal did it give?
A: 8560 fluorescence intensity (a.u.)

Q: Which binding signal does the source give for “ATGTGGGTGTGGCATTGTTGGTGTCGGCTGCGCCGCAGCCCGGAGTCACCTAGTGCAG” here?
A: 9630 fluorescence intensity (a.u.)

Q: Which binding signal does the source give for “CGAGAGAGAGAGGGGAGGGTTTTGGGTTGTGCTTAGGTTTCGGAGTCACCTAGTGCAG” here?
A: 13100 fluorescence intensity (a.u.)

Q: How did the binding signal turn out when “CCGGCAAAAGTCTCTCCATCTTGTCATCGTCTTCTCCAGCCGGAGTCACCTAGTGCAG” was run?
A: 8410 fluorescence intensity (a.u.)

Q: With “ATGTACGACGCTATTGACTTTTTAACCAACGTTTGACTATCGGAGTCACCTAGTGCAG” as the sequence, how does the binding signal read?
A: 11000 fluorescence intensity (a.u.)

Q: For “GTGGCCGGCGGCGTTCGGGCGTGGGCGGGGAGGCCGGATCCGGAGTCACCTAGTGCAG”, which binding signal is on record?
A: 13700 fluorescence intensity (a.u.)

Q: With “TAGTTTTGTTTAATTCCTGTCTCGGGTTTGGTTGGTTGCTCGGAGTCACCTAGTGCAG” as the sequence, how does the binding signal read?
A: 19100 fluorescence intensity (a.u.)
